# Results: PubChem BioAssay (NCATS)
# Results filed as inconclusive are left out. Entries that show only a call come without a potency. Active and inactive are the calls of the source. Calls come from the whole dose curve; as a rule, active = well fitted curve in the direction sought with a large enough effect; inconclusive = small, poorly fitted or top-dose-only effect, or another doubt; inactive = no such curve, though single readings can be large; an effect the other way counts as inactive or inconclusive.
# Columns and labels:
# [1] = target: N-terminal Xaa-Pro-Lys N-methyltransferase 1 (Homo sapiens) (UniProt Q9BV86); test: qHTS Assay for Inhibitors of N-terminal methyltransferase 1 (NTMT1): LOPAC validation of the NTMT1 SAHH-coupled ThioGlo3 Assay (AID 1347143);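 note: SAH from peptide methylation measured as thiol fluorescence via SAHH coupling and ThioGlo3; nearly all actives have a fitted effect of over 70% in size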; note: potency is the fitted concentration of half-maximal effect
# N-terminal Xaa-Pro-Lys N-methyltransferase 1 (Homo sapiens), sequence (Q9BV86 whole entry, looked up): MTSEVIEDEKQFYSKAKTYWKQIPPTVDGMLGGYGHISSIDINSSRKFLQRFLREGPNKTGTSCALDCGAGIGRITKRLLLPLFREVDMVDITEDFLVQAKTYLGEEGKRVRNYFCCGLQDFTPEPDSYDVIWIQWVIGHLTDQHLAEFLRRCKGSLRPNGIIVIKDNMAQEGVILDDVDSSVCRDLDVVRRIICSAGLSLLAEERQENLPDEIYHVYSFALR
# Method in brief: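 Inhibition of NTMT1 methylation of peptide SPKRIA is followed by converting SAH with SAHH and labelling the released thiol with ThioGlo3. Plates are read at 340/450nm before and 30 min after reagent addition, both at room temperature.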
# [2] = tested on: Zika virus NS2B-NS3 protease (unlinked); test: Optimization of GU AMC qHTS for Zika virus inhibitors: Unlinked NS2B-NS3 protease assay (AID 1347151); note: series mostly up to about 52 µM; nearly all actives have a fitted effect of over 80% in size
# Method in brief: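 Fluorescence read-out (340 nm ex / 450 nm em) of AMC peptide cleavage, taken immediately and after 15 min at room temperature (~20% conversion). Enzyme was the unlinked NS2B–NS3 complex at 25 nM in Tris pH 8.0 buffer.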
# [3] = qHTS of pediatric cancer cell lines to identify multiple opportunities for drug repurposing: Confirmatory screen for RD cells (AID 1347124);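 note: cells exposed to compound for 48 h before viability readout; nearly all actives have a fitted effect of over 65% in size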; note: potency is the fitted concentration of half-maximal effect
# Method in brief: (§1)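 Cells (500-1,000/well) rested 5 h, then received compounds for 48 h; metabolically active cells were measured by CellTiter-Glo luminescence. Final concentrations spanned up to 46 µM (MIPE, 11-point) or 0.59 nM-46 µM (NPC, 8-point) in primary screens, 11-point in follow-ups.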
# [4] = qHTS of pediatric cancer cell lines to identify multiple opportunities for drug repurposing: Confirmatory screen for Rh18 cells (AID 1347125); note: nearly all actives have a fitted effect of over 55% in size; note: potency is the fitted concentration of half-maximal effect
# Method in brief: as §1
# [5] = qHTS of pediatric cancer cell lines to identify multiple opportunities for drug repurposing: Confirmatory screen for Rh30 cells (AID 1347126); note: nearly all actives have a fitted effect of over 55% in size; note: potency is the fitted concentration of half-maximal effect
# Method in brief: as §1
# [6] = qHTS of pediatric cancer cell lines to identify multiple opportunities for drug repurposing: Confirmatory screen for Saos-2 cells (AID 1347127); note: nearly all actives have a fitted effect of over 60% in size; note: potency is the fitted concentration of half-maximal effect
# Method in brief: as §1
# [7] = qHTS of pediatric cancer cell lines to identify multiple opportunities for drug repurposing: Confirmatory screen for SK-N-SH cells (AID 1347129);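 note: cells exposed to compound for 48 h before viability read; nearly all actives have a fitted effect of over 60% in size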
# Method in brief: as §1
# [8] = qHTS of pediatric cancer cell lines to identify multiple opportunities for drug repurposing: Confirmatory screen for OHS-50 cells (AID 1347128);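 note: compound exposure lasted 48 h at 37 degrees C; nearly all actives have a fitted effect of over 55% in size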
# Method in brief: as §1
# Furin (Homo sapiens) = Furin (Homo sapiens) (UniProt P09958); test: Furin counterscreen qHTS for Zika virus inhibitors (AID 1347149);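 note: purified recombinant full-length human furin enzyme at 5 nM; fluorescence gain from furin cutting a BOC-RVRR-AMC peptide substrate over 15 min; top concentration of the series differs between compounds; nearly all actives have a fitted effect of over 70% in size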
# Furin (Homo sapiens), sequence (P09958 whole entry, looked up): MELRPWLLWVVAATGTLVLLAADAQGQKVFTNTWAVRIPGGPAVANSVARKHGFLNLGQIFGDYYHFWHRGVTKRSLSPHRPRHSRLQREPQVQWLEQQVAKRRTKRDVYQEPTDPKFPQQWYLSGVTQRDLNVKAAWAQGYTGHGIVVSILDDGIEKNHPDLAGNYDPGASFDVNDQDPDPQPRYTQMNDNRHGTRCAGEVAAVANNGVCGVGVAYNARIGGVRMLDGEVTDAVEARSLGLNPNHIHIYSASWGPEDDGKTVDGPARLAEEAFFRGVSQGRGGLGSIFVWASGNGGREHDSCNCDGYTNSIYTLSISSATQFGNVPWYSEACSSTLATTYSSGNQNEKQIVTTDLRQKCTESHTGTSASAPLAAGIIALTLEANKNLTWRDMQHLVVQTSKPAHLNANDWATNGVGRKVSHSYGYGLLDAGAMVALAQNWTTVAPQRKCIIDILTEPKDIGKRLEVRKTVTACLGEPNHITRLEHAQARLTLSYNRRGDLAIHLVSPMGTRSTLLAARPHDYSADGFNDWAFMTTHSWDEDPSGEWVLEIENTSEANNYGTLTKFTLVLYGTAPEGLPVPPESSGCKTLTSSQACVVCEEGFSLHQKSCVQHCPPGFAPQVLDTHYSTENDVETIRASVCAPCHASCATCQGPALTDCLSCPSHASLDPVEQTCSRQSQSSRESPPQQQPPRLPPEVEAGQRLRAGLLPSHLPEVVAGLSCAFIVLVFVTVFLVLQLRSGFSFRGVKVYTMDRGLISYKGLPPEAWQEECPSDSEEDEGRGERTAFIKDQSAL
# Method in brief: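 Fluorogenic cleavage of BOC-RVRR-AMC (2 microM final, Km ~15 µM) was monitored (ex 340, em 450 nm) at 37C after 15 min RT preincubation of 5 nM furin with compounds in HEPES pH 7.0 buffer with CaCl2 and Triton X-100. Percent inhibition was fitted to a 4-parameter Hill curve.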
# [9] = tested on: Zika virus NS2B-NS3 protease (linked construct); test: Confirmatory screen NINDS AMC qHTS for Zika virus inhibitors (AID 1347152);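 note: AMC fluorescence gain from cleaved Bz-Nle-KRR-AMC substrate over 15 min; top concentration of the series differs between compounds; nearly all actives have a fitted effect of over 70% in size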
# Method in brief: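 Linked NS2B-NS3 1 nM, Tris pH 8.0/0.01% Tween 20; cpd 15 min RT dark; + Nle-KRR-AMC 10 µM (Km 18.3 µM); read 0 and 15 min, 340/450 nm; %inh vs controls, 4-param Hill.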
smiles,measurement,setting,value
NC(=O)c1cn(Cc2c(F)cccc2F)nn1,Potency,[1],inactive
same,Potency,[2],inactive
CCN(CC)CC(=O)Nc1c(C)cccc1C,Potency,[1],inactive
same,Potency,[2],inactive
Nc1nc(N)c2nc(-c3ccccc3)c(N)nc2n1,Potency,[3],inactive
same,Potency,[4],inactive
same,Potency,[5],inactive
same,Potency,[6],inactive
same,Potency,[7],inactive
same,Potency,[2],inactive
CN1C[C@H](C(=O)N[C@]2(C)O[C@@]3(O)[C@@H]4CCCN4C(=O)[C@H](Cc4ccccc4)N3C2=O)C[C@@H]2c3cccc4[nH]cc(c34)C[C@H]21,Potency,[3],inactive
same,Potency,[4],inactive
same,Potency,[5],inactive
same,Potency,[6],inactive
same,Potency,[8],inactive
same,Potency,[1],inactive
same,Potency,[2],inactive
NC(=O)c1ncn([C@@H]2O[C@H](CO)[C@@H](O)[C@H]2O)c1O,Potency,[1],inactive
same,Potency,[2],inactive
Cc1ccc(Cl)c(Nc2ccccc2C(=O)O)c1Cl,Potency,[1],inactive
CCOC(=O)c1cnc2c(cnn2CC)c1NN=C(C)C,Potency,[1],56.2 µM (active)
same,Potency,Furin (Homo sapiens),inactive
same,outcome,[9],inactive
c1ccc2c(c1)CCCC2C1=NCCN1 (stereo not given),Potency,[1],inactive
same,Potency,[2],inactive
Nc1ncn([C@@H]2O[C@H](CO)[C@@H](O)[C@H]2O)c(=O)n1,Potency,[1],inactive
same,Potency,[2],inactive
CCn1ccnc1CC1COc2ccccc2O1 (stereo not given),Potency,[1],inactive
same,Potency,[2],inactive
C=CCc1ccccc1OCC(O)CNC(C)C (stereo not given),Potency,[1],inactive
same,Potency,[2],inactive
OC(CCN1CCCCC1)(c1ccccc1)C1CCCCC1 (stereo not given),Potency,[1],inactive
same,Potency,[2],inactive
C[C@]12CC[C@@H]3c4ccc(O)cc4C[C@@H](CCCCCCCCCS(=O)CCCC(F)(F)C(F)(F)F)[C@H]3[C@@H]1CC[C@@H]2O (stereo not given in full),Potency,[3],inactive
same,Potency,[4],inactive
same,Potency,[5],inactive
same,Potency,[6],inactive
same,Potency,[8],inactive
same,Potency,[7],inactive
same,Potency,[1],inactive
same,Potency,[2],inactive
O=c1[nH]c(=O)n([C@H]2C[C@H](O)[C@@H](CO)O2)cc1Br,Potency,[1],inactive
same,Potency,[2],inactive
CCN1CCC[C@H]1CNC(=O)c1c(O)c(Cl)cc(Cl)c1OC,Potency,[1],50.1 µM (active)
N[C@@H](COP(=O)(O)O)C(=O)O,Potency,[1],inactive
same,Potency,[2],inactive
CN/C(=C\[N+](=O)[O-])NCCSCc1ccc(CN(C)C)o1,Potency,[4],inactive
same,Potency,[5],0.185 µM (active)
same,Potency,[6],inactive
same,Potency,[8],inactive
same,Potency,[7],inactive
same,Potency,[2],inactive
CN1C(=O)CC[C@H]1c1cccnc1,Potency,[1],inactive
CCOC(=O)C1=C(C)NC(C)=C(C(=O)OC)C1c1cccc([N+](=O)[O-])c1 (stereo not given),Potency,[1],inactive
same,Potency,[2],inactive
C[C@]12C=CC(=O)C=C1CC[C@H]1[C@@H]3C[C@@H](O)[C@](O)(C(=O)CO)[C@@]3(C)C[C@H](O)[C@@]12F,Potency,[3],7.37 µM (active)
same,Potency,[4],9.27 µM (active)
same,Potency,[5],7.37 µM (active)
same,Potency,[6],9.27 µM (active)
same,Potency,[7],inactive
same,Potency,[1],inactive
same,Potency,[2],inactive
C[N+](C)(C)CCOC(N)=O,Potency,[1],inactive
same,Potency,[2],inactive
CC(=O)OCC1=C(C(=O)O)N2C(=O)[C@@H](NC(=O)Cc3cccs3)[C@H]2SC1,Potency,[1],inactive
same,Potency,[2],inactive
CC(C)(Oc1ccc(CCNC(=O)c2ccc(Cl)cc2)cc1)C(=O)O,Potency,[1],inactive
same,Potency,[2],inactive
FC(F)(F)c1ccccc1-n1ccnc1,Potency,[1],inactive
same,Potency,[2],inactive
O=C(CCNNC(=O)c1ccncc1)NCc1ccccc1,Potency,[1],inactive
same,Potency,[2],inactive
CN(C)[C@@H]1C(=O)C(C(N)=O)=C(O)[C@@]2(O)C(=O)C3=C(O)c4c(O)ccc(Cl)c4[C@@H](O)[C@H]3C[C@@H]12,Potency,[1],56.2 µM (active)
same,Potency,[2],inactive
NC(=O)N1c2ccccc2C=Cc2ccccc21,Potency,[1],inactive
same,Potency,[2],inactive
CCCN1C[C@H](CSC)C[C@@H]2c3cccc4[nH]cc(c34)C[C@H]21,Potency,[1],inactive
same,Potency,[2],inactive
CCCC(C(=O)OCCN(CC)CC)(c1ccccc1)c1ccccc1,Potency,[1],inactive
same,Potency,[2],inactive
CCCOc1ccccc1-c1nc2n[nH]nc2c(=O)[nH]1,Potency,[1],inactive
same,Potency,[2],inactive
O=C(CCCN1CCC(O)(c2cccc(C(F)(F)F)c2)CC1)c1ccc(F)cc1,Potency,[1],inactive
same,Potency,[2],inactive
C[C@]12CCC(=O)C=C1CC[C@@H]1[C@@H]2CC[C@@]2(C)[C@H]1CC[C@]2(O)C(=O)CO,Potency,[1],inactive
same,Potency,[2],inactive
CCCN(CCC)C(=O)C(CCC(=O)O)NC(=O)c1ccccc1 (stereo not given),Potency,[1],inactive
same,Potency,[2],inactive
CC(=O)Oc1cc(C(C)C)c(OCCN(C)C)cc1C,Potency,[1],inactive
same,Potency,[2],inactive
CC[N+](C)(C)c1cccc(O)c1,Potency,[1],inactive
same,Potency,[2],inactive
C[C@@H](O)[C@H]1C(=O)N2C(C(=O)O)=C(SCCN=CN)C[C@H]12,Potency,[1],inactive
same,Potency,[2],inactive
CN(C)C(=O)Oc1ccc[n+](C)c1,Potency,[1],inactive
same,Potency,[2],inactive
NC1=NCC2c3ccccc3Cc3ccccc3N12 (stereo not given),Potency,[1],inactive
same,Potency,[2],inactive
C(=C\c1ccccc1)/CN1CCN(C(c2ccccc2)c2ccccc2)CC1,Potency,[1],inactive
same,Potency,[2],inactive
